Source: PubChem BioAssay (National Center for Advancing Translational Sciences (NCATS))
Shown are actives, neighbours in structure and some others; about 17% of the full set was active somewhere.
TGFb SMAD3 inh = qHTS for Inhibitors of TGF-b. HepG2 CAGA-GFP TGF-b/SMAD3 reporter, GFP fluorescence, 18 h; TGF-beta stimulated, 500 pg/mL final. Potency, µM (series often up to 46.1 µM), for the others: top-dose activity, negative = inhibition, hits mostly inhibitors. 410,000 tested, 1.2% active. AID 588855, 2011; note: % is set by controls: 0 for no effect and ±100 for the full control effect; nearly all actives have a fitted effect of over 65% in size
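HEPG2 CAGA-GFP, 1000 cells/well; 2 h settle, 37 C; cpd via pin tool; TGF-b 500 pg/mL final; 18 h, 37 C; GFP imaging ex488/em500-530; %Activity normalised to -TGF-b and +DMSO controls; CRC fit, curve class.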
HT1080NT lethal = qHTS for induction of synthetic lethality in tumor cells producing 2HG: qHTS for the HT-1080-NT fibrosarcoma cell line; HT-1080-NT fibrosarcoma viability, CellTiter-Glo ATP luminescence, 48 h; Potency, µM (top dose mostly 46.1 µM), for the others: top-dose activity, negative = less viability, most hits filed as cytotoxic; 360,000 tested, 1.6% active; AID 686970, 2013;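 note: NT is the 2HG producing partner of a matched IDH1 knockdown line; 0% = DMSO-treated cells and -100% = media-only wells without cells; nearly all actives have a fitted effect of over 55% in size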
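Viability by CellTiter-Glo luminescence after 48 h compound exposure at 37C of HT-1080-NT cells (750/well, RPMI, 5% FBS). % activity scaled between DMSO wells and medium-only wells, then curve-fitted and categorized by curve class.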
DT40 TDP1 CPT = qHTS for Inhibitors of human tyrosyl-DNA phosphodiesterase 1 (TDP1): qHTS in cells in presence of CPT; chicken DT40 Tdp1-/-;hTDP1 cells + 20 nM CPT, ATP luminescence, 48 h; Potency, µM (titrated, usually from 46.2 µM), for the others: at the highest dose activity change, negative = growth inhibition, actives largely listed as inhibitors; 420,000 tested, 12% active; AID 686979, 2013; note: % is set by controls: 0 for no effect and ±100 for the full control effect; nearly all actives have a fitted effect of over 55% in size
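Chicken DT40 Tdp1-/- cells complemented with human TDP1, 400 cells/well, exposed to compounds plus 20 nM camptothecin for at least 48 h at 37 C; viability read as ATP content by CellTiter-Glo luminescence.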
HepG2 viability = qHTS for Inhibitors of TGF-b: Cytotox Counterscreen; Potency, µM (doses to about 46.1 µM), inactives show top-dose activity change, negative = cytotoxicity, usual class: cytotoxic; HepG2 CAGA-GFP viability, ATP luminescence, 18 h; AID 588856, 2011; 410,000 tested, 0.76% active
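CellTiter-Glo luminescence gave cytotoxicity after 18 hours at 37 degrees C. The cells were HepG2 CAGA-GFP in 1% FBS DMEM, stimulated with 500 pg/mL TGF-beta after compound addition. %Activity was normalised to no-cell wells (complete cell-killing) and DMSO (no toxicity), and curves were fitted and classified.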
HT1080 IDH1KD tx = qHTS for induction of synthetic lethality in tumor cells producing 2HG: qHTS for the HT-1080-IDH1KD cell line. Potency, µM (top dose mostly 46.1 µM), for inactives: at the top dose activity, negative = toxicity, hits mostly cytotoxic. AID 686971, 2013. 360,000 tested, 2% active. HT-1080 IDH1 knockdown viability, ATP luminescence, 48 h;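 note: 0% = DMSO wells and -100% = cell-free medium wells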
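% activity derives from luminescence (CellTiter-Glo), normalised to DMSO and no-cell wells. HT-1080-IDH1KD cells, 750/well, had 48 h compound exposure at 37 °C.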
TDP1 cell noCPT = qHTS for Inhibitors of human tyrosyl-DNA phosphodiesterase 1 (TDP1): qHTS in cells in absence of CPT; DT40 Tdp1-/- hTDP1 cells, no CPT, ATP luminescence, 48 h; Potency, µM (highest dose often 46.2 µM), inactives show at the highest dose activity change, negative = growth inhibition, most hits filed as inhibitors; 420,000 tested, 15% active; AID 686978, 2013; note: % is set by controls: 0 for no effect and ±100 for the full control effect; nearly all actives have a fitted effect of over 55% in size
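No-CPT arm: Tdp1-/-;hTDP1 DT40 cells (400/well) plus compounds, incubated ≥48 hr at 37 °C. Readout CellTiter-Glo luminescence.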
Starred values were filed as active, the others as inactive; ? = inconclusive; . = not tested or not shown; [ ] = remark or other dose. Calls come from the whole dose curve; as a rule, active = well fitted curve in the direction sought with a large enough effect; inconclusive = small, poorly fitted or top-dose-only effect, or another doubt; inactive = no such curve, though single readings can be large; an effect the other way counts as inactive or inconclusive. Potency is the fitted concentration of half-maximal effect.

SMILES	TGFb SMAD3 inh	HT1080NT lethal	DT40 TDP1 CPT	HepG2 viability	HT1080 IDH1KD tx	TDP1 cell noCPT
CN(C)S(=O)(=O)Oc1ccc(C(=O)Nc2cccc(C(F)(F)F)c2)cc1	?	-28%	23µM*	-21%	?	15µM*
CCCCCCCCCCCCCCCCC(C(=O)O)C(O)(CC(=O)O)C(=O)O (stereo not drawn)	.	.	17%	.	.	-9%
CN1CC[C@H](CN2c3ccccc3Sc3ccccc32)C1	?	.	?	-69%	.	13µM*
CN(CCOc1ccccc1)CC(=O)Nc1ccc(S(=O)(=O)N2CCCC2)cc1	-29%	-3%	?	-52%	-2%	?
CCNC(=S)N/N=C/c1cc(C)n(-c2ccc(Cl)cc2)c1C	-8%	-17%	18µM*	6%	-17%	21µM*
Cc1ncoc1C(=O)N1CCOc2ccc(CN3CCN(c4ccccn4)CC3)cc2C1	.	.	-7%[9.04 µM]	.	.	?
CC1CCC(NC(=O)c2ccc3c(c2)N(Cc2ccccc2)C(=O)c2ccccc2S3(=O)=O)CC1 (stereo not drawn)	.	.	?	-2%	.	-28%
COC(=O)c1ccc(OCC(=O)NC2CCCCCCC2)cc1	9%	1%	?	1%	0%	16µM*
Cc1ccc2oc(C(=O)N(Cc3ccccc3F)C3CCS(=O)(=O)C3)c(C)c2c1 (stereo not drawn)	-27%	.	?	-16%	.	23µM*
COc1ccc(C(=O)N2CCC3(CCN(Cc4ccccc4)CC3)CC2)cc1	.	.	1%	.	.	-13%
CCn1cc(-c2cc(C(=O)O)c3ccccc3n2)c(C)n1	-21%	16%	4%	22%	17%	2%
CCN1CCN(CCCOc2ccc(Cl)cc2Br)CC1	-3%	?	?	5%	-23%	16µM*
Cc1ccc(OCC(=O)Nc2oc(-c3ccccc3)c(-c3ccccc3)c2C#N)cc1	?	?	21µM*	-21%	?	16µM*
COC(=O)[C@@]12C[C@@H](CC(=O)NCc3ccc(OC)c(OC)c3)C(=O)N(Cc3ccc4c(c3)OCO4)C1=CCC(C)(C)C2	.	-6%	15µM*	.	-16%	26µM*
COc1cccc(NC(=O)Cn2c(=O)n(Cc3nc(-c4ccccc4)no3)c(=O)c3ccccc32)c1	?	.	-24%	-7%	.	?
CCCCCOC(=O)c1ccc(Nc2nc(C(=O)OCC)nc3ccccc23)cc1	-11%	.	3.3µM*	-19%	.	1.3µM*
Cc1onc(-c2c(F)cccc2Cl)c1C(=O)N1CCCc2ccccc21	3%	?	?	-29%	?	18µM*
Cn1c(=O)c2[nH]c(CCCCc3nc4ccccc4[nH]3)nc2n(C)c1=O	13%	-2%	4%	3%	3%	-11%
COc1ccc(NC(C)=O)cc1NC(C)C(=O)Nc1cccc2ccccc12 (stereo not drawn)	7%	-1%	2%	-3%	2%	-25%
Cc1ccccc1OCC(=O)OCc1cc(=O)n2nc(-c3cccs3)sc2n1	-11%	.	?	-17%	.	?
Cc1ccc(OCCCn2c(C3CC(=O)N(c4cccc(Cl)c4)C3)nc3ccccc32)c(C)c1 (stereo not drawn)	-10%	.	-100%	-8%	.	9.2µM*
N#C/C(=N\Nc1cccc(C(F)(F)F)c1)C(=O)c1csc(-c2cccnc2)n1	?	-9%	16µM*	-26%	?	26µM*
CC1(C(=O)Nc2ccc(Cl)c(Cl)c2)CCN1C(=O)Cc1ccc(-c2ccccc2)cc1 (stereo not drawn)	-28%	?	15µM*	-8%	?	18µM*
Cc1cc(C)nc(Sc2nc(C)nc3c2oc2ccccc23)n1	?	?	?	7%	?	23µM*
CCNc1ncc2nc(-c3cn(C)c4ccccc34)c(=O)n(Cc3ccc(F)cc3)c2n1	.	.	-9%	.	.	-12%
SMILES	TGFb SMAD3 inh	HT1080NT lethal	DT40 TDP1 CPT	HepG2 viability	HT1080 IDH1KD tx	TDP1 cell noCPT
O=C(NCc1ccccn1)c1cnn(-c2nccc(-c3cc4ccccc4o3)n2)c1C1CC1	.	.	4%[9.04 µM]	.	.	-29%
CC(C)(C)c1ccc(C(=O)N/C(N)=N/c2nc3ccccc3o2)cc1	-2%	14%	?	8%	9%	?
Cc1ccc(C(=O)/C=C/c2ccccc2)o1	-25%	-2%	?	-49%	-8%	15µM*
CCOC(=O)C(=O)N(C)c1c(CC)nc2c(OCc3cccc(OC)c3)cccn12	9%	9%	-11%	-10%	2%	-10%
Cc1cc(=O)n2nc(N3CCC(C(=O)Nc4ccc(Br)c(C)c4)CC3)sc2n1	?	.	15µM*	2%	.	-29%
CN(Cc1nccn1C)C(=O)CC1C(=O)NCCN1Cc1ccc(F)cc1Cl (stereo not drawn)	6%	-4%	-9%	12%	13%	5%
COc1ccc(C(NC(C)=O)c2ccc3cccnc3c2O)c(OC)c1 (stereo not drawn)	-13%	?	3.7µM*	-7%	6.5µM*	2.9µM*
COc1ccc(NC(=O)C2CCCCN2N)cc1OC (stereo not drawn)	19%	-2%	?	-7%	11%	18µM*
Cc1ccc(NC2=C(c3ccc(C(F)(F)F)cc3)C(=O)c3ccccc32)cc1C	0%	.	21µM*	13µM*	.	?
COc1cc(NC(=O)CSc2ccccc2)c(C(=O)O)cc1OC	3%	0%	-14%	2%	2%	-13%
COc1ccc(C(C)NC(=O)C2CCN(CCOc3ccc(Cl)cc3Cl)CC2)cc1OC (stereo not drawn)	?	23µM*	23µM*	-90%	?	23µM*
COc1ccccc1N(Cc1ccccc1)S(=O)(=O)c1cccc(C(=O)Nc2ccc(C(C)=O)cc2)c1	9%	-11%	-5%	13%	-10%	?
CCOC(=O)c1c(C)[nH]c(C)c1S(=O)(=O)N(C)CC(=O)N1CCN(c2ccc(Cl)cc2)CC1	?	.	15µM*	-2%	.	?
